# High-throughput results as filed in PubChem.
# Sampled rows, rich in hits. Any-hit rate of the full collection: about 12%.
# Sm TGR block: S. mansoni TGR enzyme inhibition. Potency, µM (titrated, usually from 114 µM), inactives show at the top dose activity change, negative = inhibition, hits mostly inhibitors. 3% of 360,000 active. purified TGR, DTNB reduction, TNB absorbance 405 nm. AID 485364. Q962Y6; note: % is set by controls: 0 for no effect and ±100 for the full control effect; nearly all actives have a fitted effect of over 60% in size
#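 Kinetic colorimetric format: TGR-catalysed, NADPH-driven DTNB reduction monitored via TNB absorbance. Enzyme dispensed at 20 nM; compound exposure 15 min at room temperature before reaction start.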
# SARS PLpro yeast: inhibitors of SARS-CoV papain-like protease in yeast | 0.19% of 330,000 active | S. cerevisiae expressing SARS-CoV PLpro, growth rescue | Potency, µM (titrated, usually from 32.9 µM), without a hit: at the highest dose activity, positive = growth rescue, usual class: activators; calls by dose curve; note: 0% is about no effect; nearly all actives have a fitted effect of over 55% in size
# Pf growth 48h: inhibits P. falciparum growth in the first generation, 48 h. 5.9% of 310,000 active. P. falciparum luciferase growth in erythrocytes, 48 h. Potency, µM (highest dose often 28.7 µM), inactives show at the highest dose activity change, negative = inhibition, usual class: inhibitors; note: % is set by controls: 0 for no effect and ±100 for the full control effect
#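 Parasite viability was followed by luminescence of a genomically integrated firefly luciferase. Cultures held 0.1% parasitemia at 2% hematocrit (final), incubated under 5% CO2 at 37 C.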
# Pf growth 96h: P. falciparum growth inhibition at 96 hours. P. falciparum luciferase reporter growth, 96 h. Potency, µM (top dose mostly 28.7 µM), for the others: at the highest dose activity change, negative = inhibition, actives largely listed as inhibitors. 6.9% of 320,000 active; note: % is set by controls: 0 for no effect and ±100 for the full control effect
#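 Infected RBCs, 2% Hct / 0.05% parasitemia final; luciferase-reporter P. falciparum; cpd 96 h, 37 C, 5% CO2; luciferase detection reagent; luminescence.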
# Numbers without * were called inactive; i = inactive; ? = inconclusive; . = no result given. Unless noted, calls come from the whole dose curve; as a rule, active = well fitted curve in the direction sought with a large enough effect; inconclusive = small, poorly fitted or top-dose-only effect, or another doubt; inactive = no such curve, though single readings can be large; an effect the other way counts as inactive or inconclusive. Potency is the fitted concentration of half-maximal effect.
SMILES,Sm TGR block,SARS PLpro yeast,Pf growth 48h,Pf growth 96h
O=C(Cn1c(=O)n(-c2ccccc2Cl)c(=O)c2sc3ccccc3c21)N1CCCC1,-8.0%,.,.,.
CC1NC(=S)N(C2CCCCC2)C1=O (stereo unspecified),-0.1%,1.9%,29.1%,4.65µM*
CCc1ccc2[nH]c3nc(N/N=C/c4ccc(O)cc4O)nnc3c2c1,6.4%,?,8.28µM*,10.1%
CC(C)=CCN1CCN(Cc2cnc(N3CCOCC3)s2)CC1CCO (stereo unspecified),-29.1%,-0.5%,160.1%,11.7µM*
O=C1CCC([N+](=O)[O-])C(c2ccc3c(c2)OCO3)N1 (stereo unspecified),14.0%,4.8%,19.3%,10.4µM*
Cc1nc2c3ccccc3nc(NNC(=O)CCC(=O)NC(C)C)n2n1,-2.3%,1.5%,31.8%,6.57µM*
COC(=O)c1ccc(COc2ccc(/C=C(\C#N)c3nc4ccccc4[nH]3)cc2OC)o1,-1.2%,25.8%,1.31µM*,?
COc1ccc(S(=O)(=O)Cc2ccc(C(=O)NCc3ccc(C)cc3)o2)cc1,-20.2%,3.3%,-11.1%,?
Cc1cc(Nc2cccc(C)c2C)n2cnnc2n1,-5.5%,.,.,.
COc1cc(N)c(C(=O)c2nccc3cc(OC)c(OC)cc23)cc1OC,0.5%,14.0%,0.0%,5.22µM*
Cc1ccc(-c2nnc(Sc3nc4ccccc4o3)c3ccccc23)cc1,-7.5%,-3.9%,11.7µM*,3.7%
CCOC(=O)[C@H]1[C@H]2COc3ccc(C)cc3[C@@H]2N2C(=O)CN(Cc3ccco3)C(=O)[C@@]12C,14.1µM*,1.5%,?,0.7%
COc1ccc(-c2noc(CN(C)C(=O)CCN3C(=O)[C@H]4CC=CC[C@H]4C3=O)n2)cc1,0.9%,-0.1%,?,?
CCOC(=O)N1CCC(n2c(SCC(=O)NCCC3=CCCCC3)nc3ccccc3c2=O)CC1,10.9%,-2.7%,9.28µM*,?
O=S1(=O)c2ccccc2N=NN1Cc1ccc(Cl)c(Cl)c1,3.98µM*,.,14.1%,23.8%
Cc1cc(C)n(-c2nc3ccccc3nc2N2CCCCCC2)n1,8.6%,-10.5%,?,-13.7%
O=Cc1c(N2CCN(CCO)CC2)nc2ccccn2c1=O,-26.4%,4.0%,0.0%,10.4µM*
O=C(CN(Cc1ccco1)Cc1ccco1)Nc1cc(S(=O)(=O)N2CCCCC2)ccc1Cl,-31.5%,-4.5%,13.1µM*,?
CCCCN(CCCC)CCNC(=O)c1cn(C)c2ccc(S(=O)(=O)N3CCCC3)cc2c1=O,-2.6%,.,-18.6%,11.7µM*
COc1cccc(C2c3c(-c4ccccc4O)n[nH]c3C(=O)N2CCc2ccc(OC)c(OC)c2)c1 (stereo unspecified),1.2%,.,.,.
CC(=O)Nc1cccc(/C(C)=N/NC(=O)c2cccc(S(=O)(=O)N3CCOCC3)c2)c1,4.7%,0.7%,-1.9%,11.7µM*
COc1ccc(CNc2ncc(-c3ccc(F)cc3)n2C)c2ccccc12,-9.1%,1.1%,?,10.4µM*
O=C(CC(SCc1ccco1)c1ccc(O)cc1)c1cccs1 (stereo unspecified),28.2µM*,-7.2%,115.3%,122.1%
CCC(C)NC(=O)Cn1c(=O)n(-c2ccc(C)c(C)c2)c(=O)c2c(C)c(C(=O)N(CC)CC)sc21 (stereo unspecified),8.0%,.,.,.
Cc1cc(C)nc(Nc2cccc(C(F)(F)F)c2)n1,-20.5%,-0.6%,4.4%,-29.0%
SMILES,Sm TGR block,SARS PLpro yeast,Pf growth 48h,Pf growth 96h
O=C(CN(C(=O)Cn1nnc(-c2ccc(F)cc2)n1)c1ccc(F)cc1)NC1CCCC1,-8.2%,1.2%,?,?
CCCn1nc(NC(=O)c2cccs2)c2cc3ccc(C)cc3nc21,5.2%,0.8%,2.94µM*,?
Cc1ccc(C(=O)COC(=O)C(Cc2c[nH]c3ccccc23)NC(=O)c2ccc(C(C)(C)C)cc2)cc1 (stereo unspecified),11.2µM*,.,.,.
COC(=O)C1=C(c2ccc(F)cc2F)C[C@@H]2CC[C@H]1N2C(=O)NCCOc1ccccc1,-3.4%,-19.1%,?,4.15µM*
CCOc1cccc(C(=O)Nc2ccc(NC(=O)c3cc4ccccc4o3)c(OC)c2)c1,1.5%,-5.3%,8.4%,50.0%
COc1ccc(/C=C\C(=O)NCc2ccc3[nH]c(C)cc3c2)cc1OC,-6.7%,18.9%,-2.5%,-28.0%
O=c1c2ccccc2[nH]c(=S)n1CCN1CCCC1,-1.6%,-0.2%,-4.1%,4.7%
COc1ccc(F)cc1S(=O)(=O)NCCc1c(C)[nH]c2c(Cl)cccc12,-4.1%,.,.,.
COc1ccc(C(=O)COC(=O)CN2C(=O)C3C4CCC(C4)C3C2=O)cc1 (stereo unspecified),6.9%,0.7%,15.6%,76.0%
COc1ccc2cc(CCNC(=O)c3cccc([N+](=O)[O-])c3)c(=O)[nH]c2c1,-1.6%,-0.7%,5.22µM*,?
CC(C)c1c(C#N)c(N)nc(SCC(=O)c2cc3ccccc3oc2=O)c1C#N,-8.7%,-8.2%,1.4%,57.1%
O=C(Nc1ccccc1Cl)c1cc2c(-c3ccccc3)nn(-c3ccccc3)c2s1,4.1%,.,.,.
O=C(Nc1ccc(F)cc1)N1CCCN(c2ccc(C(F)(F)F)cn2)CC1,19.2%,-0.6%,?,?
COc1cccc(C2C(C#N)=C(N)OC(C(C)(C)C)=C2C#N)c1 (stereo unspecified),?,-6.8%,-10.6%,?
COc1cc(CCC(=O)Nc2ccc(S(=O)(=O)N3CCCC3)cc2)cc(OC)c1OC,0.4%,-5.9%,?,?
COCc1oc2ccc(NS(=O)(=O)c3ccc(C)cc3)cc2c1C(=O)OC,-3.1%,.,.,.
Clc1ccccc1/C=N/Nc1cc(N2CCOCC2)ncn1,-0.3%,-0.3%,121.2%,8.28µM*
CC(NC(=O)COC(=O)c1cc2ccccc2cc1O)c1ccccc1 (stereo unspecified),-12.8%,0.1%,4.1%,60.4%
CC(=O)c1ccc(NC(=S)N(C)C2CCN(C)CC2)cc1,-15.6%,0.5%,6.0%,2.08µM*
COc1ccc(COC(=O)c2cccc(S(=O)(=O)N3CCCC3)c2)cc1F,4.1%,-1.0%,?,11.7µM*
Cc1nc(NC(=O)c2ccccc2)sc1-c1csc(NCCc2ccccc2)n1,2.1%,-5.2%,.,4.15µM*
CCCCC1CCC(C(=O)N(CC(C)C)c2c(N)n(Cc3ccccc3)c(=O)[nH]c2=O)CC1 (stereo unspecified),?,0.5%,?,10.4µM*
Cc1ccc(SCC(=O)NCCc2ccccc2)cc1,8.8%,-7.2%,19.5%,?
CC(=O)c1c(C)[nH]c(C(=O)OCC(=O)N2CCN(S(=O)(=O)c3ccc(C)cc3)CC2)c1C,-4.1%,-0.6%,?,13.1µM*
COc1ccc(/C=C/C(=O)N2CCN(c3ccccn3)CC2)cc1OC,0.2%,-1.0%,-6.0%,11.7µM*
Cn1c(=O)oc2cc(S(=O)(=O)N3CCC(C(=O)N4CCN(c5ccc(Cl)cc5)CC4)CC3)ccc21,-8.4%,.,.,.
O=C1C(Cc2ccccc2)Nc2ncnc(N3CCc4ccccc4C3)c2N1Cc1ccc(Br)cc1 (stereo unspecified),-18.5%,-0.3%,10.4µM*,13.1µM*
COc1cccc(CNC(=O)Cc2ccc(OC)c(S(=O)(=O)N3CCOCC3)c2)c1,-9.9%,3.5%,?,?
CCOC(=O)/C(O)=C/c1ncc(C(F)(F)F)cc1Cl,4.2%,-0.7%,37.4%,30.1%
